Results as given in the supplement of paper PMC4723716.
± gives the uncertainty stated by the source. Whole data set: some 9,900 compounds, median “viability index relative to DMSO control” near 1, cut for the lowest 2% near 0.85. The list comes from a sample in which the lowest values are over-represented; it also holds similar structures and randomly drawn compounds.

Test system: Plasmodium falciparum NF54 stage V gametocytes
Assay: viability index relative to DMSO control (fraction); higher = less gametocyte killing
Settings: 2.5 µM, incubation time: 72 h
Procedure, shortened: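 Compound at 2.5 µM was incubated for 72 hr at 37°C under low oxygen with P. falciparum NF54 stage V gametocytes (0.75% gametocytemia, 1.25% hematocrit, 10 µl, serum-free screening medium) in 1,536-well plates. Staining used 3 µl of 2.5 µM MitoTracker Red CMXRos plus 0.13% saponin for one to two hours, and red particles of 20–70 µm2 were counted in one imaged field per well. Each viability index is that count relative to the plate mean of solvent-only wells.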

[1] = library set: Broad Institute DOS
[2] = library set: Broad Institute Blood Stage

| Compound | viability index [1] | viability index [2] |
| --- | --- | --- |
| NCC[C@@H]1CC[C@H](NS(=O)(=O)c2ccc(Cl)cc2)[C@H](CO)O1 | 1.08 ± 0.093 |  |
| COCc1cn([C@@H]2C[C@@H]3O[C@H](CO)CC[C@@H]3O[C@@H]2CCc2ccc(-c3ccc(OC)cc3)cc2)nn1 |  | 0.791 ± 0.041 |
| C[C@H](CO)N1C[C@H](C)[C@H](CN(C)Cc2cccc3c2OCCCO3)OCc2ccccc2-c2ccccc2C1=O | 1.04 ± 0.039 |  |
| COc1ccc(NC(=O)N(C)C[C@@H]2Oc3c(NC(=O)CCCCCC(=O)Nc4ccccc4N)cccc3C(=O)N([C@@H](C)CO)C[C@H]2C)cc1 | 1.07 ± 0.091 |  |
| C[C@@H]1CN([C@H](C)CO)C(=O)c2ccccc2-c2ccccc2CO[C@@H]1CN(C)C(=O)Nc1cccc(Cl)c1Cl | 0.894 ± 0.05 |  |
| C/C=C/c1ccc2n(c1=O)C[C@@H]1[C@@H](CO)[C@H](C(=O)NCC)N(Cc3cccc(F)c3)[C@H]21.C/C=C\c1ccc2n(c1=O)C[C@@H]1[C@@H](CO)[C@H](C(=O)NCC)N(Cc3cccc(F)c3)[C@H]21 | 0.99 ± 0.091 |  |
| N#C[C@H]1[C@@H](c2ccc(-c3cccnc3)cc2)[C@@H](CO)N1C(=O)C1CCOCC1 | 1.07 ± 0.031 |  |
| Cc1noc(C)c1NC(=O)N1C[C@@H](O)COC[C@@H]2O[C@H](CC(=O)N3CCc4ccccc4C3)CC[C@H]21 | 1.08 ± 0.11 |  |
| O=C(c1ccc(F)cc1)N1CC(=O)N2[C@H](C1)[C@@H](c1ccc(-c3cccnc3)cc1)[C@@H]2CO |  | 0.733 ± 0.11 |
| O=C(NCc1ccccc1)[C@H]1[C@H](CO)[C@H]2Cn3c(cccc3=O)[C@@H]1N2C(=O)Cc1ccccn1 | 1.01 ± 0.015 |  |
| CCC(=O)N1[C@H](CO)[C@H]2c3ccccc3N(S(=O)(=O)c3ccc(F)cc3)C[C@H]21 | 0.958 ± 0.067 |  |
| C[C@@H]1COCn2nncc2CC[C@H](Cc2cccc(Cl)c2)C(=O)N1 | 1.09 ± 0.051 |  |
| C[C@H](CO)N1C[C@H](C)[C@H](CN(C)C(=O)Nc2cccc3ccccc23)Oc2ncccc2C1=O | 0.826 ± 0.021 |  |
| COc1ccccc1-c1ccc2c(c1)[C@@H]1[C@@H](CCN1S(=O)(=O)c1ccc(C)cc1)[C@H](CO)N2 | 0.836 ± 0.028 |  |
| CC(C)C#Cc1ccc([C@@H]2[C@H]3CN(C(=O)Cc4ccccc4)CC(=O)N3[C@H]2CO)cc1 | 0.864 ± 0.047 |  |
| O=C(Nc1ccccc1F)N1CC(=O)N2[C@@H](CO)[C@H](c3ccc(-c4cccnc4)cc3)[C@@H]2C1 | 1.08 ± 0.028 |  |
| C[C@H]1CN([C@@H](C)CO)C(=O)c2ccccc2-c2ccccc2CO[C@H]1CN(C)Cc1cccc(C(=O)O)c1 | 0.958 ± 0.034 |  |
| COc1ccc(S(=O)(=O)Nc2ccc3c(c2)CC(=O)N([C@@H](C)CO)C[C@H](C)[C@@H](CN(C)Cc2ccc(C(=O)Nc4ccccc4N)cc2)O3)cc1 | 0.872 ± 0.11 |  |
| COc1ccc(S(=O)(=O)Nc2ccc3c(c2)C(=O)N([C@@H](C)CO)C[C@@H](C)[C@H](CN(C)S(=O)(=O)c2ccc(Cl)cc2)OCCCC[C@H](C)O3)cc1 | 0.9073 ± 0.0032 |  |
| N#C[C@H]1[C@H](c2ccccc2C2=CCCCC2)[C@H](CO)N1S(=O)(=O)c1ccccc1 | 1.14 ± 0.019 |  |
| COc1ccc(NC(=O)N(C)C[C@H]2Oc3c(NC(=O)Nc4ccccc4)cccc3C(=O)N([C@@H](C)CO)C[C@H]2C)cc1 |  | 0.724 ± 0.05 |
| C[C@@H]1CN([C@H](C)CO)C(=O)c2cc(NC(=O)C3CCCCC3)ccc2O[C@@H](C)CCCCO[C@@H]1CN(C)C(=O)CCC(F)(F)F | 0.817 ± 0.26 |  |
| Cc1noc(C)c1NC(=O)N(C)C[C@@H]1Oc2cc(C#CCN(C)C)ccc2S(=O)(=O)N([C@@H](C)CO)C[C@H]1C | 0.947 ± 0.18 |  |

| Compound | viability index [1] | viability index [2] |
| --- | --- | --- |
| COc1ccc(C#Cc2cccc(-c3nc(C(=O)N4CCN(Cc5ccccc5)CC4)cc4c3[C@H](CCO)N(S(=O)C(C)(C)C)C4)c2)cc1OC (stereo partly drawn) | 1.04 ± 0.11 |  |
| CC(C)CC#Cc1ccc([C@@H]2[C@@H](CO)N3CCCCN(C(=O)Nc4ccccc4)C[C@@H]23)cc1 | 1 ± 0.15 |  |
| CO[C@H](CN(C)Cc1ccc2c(c1)OCO2)[C@H](C)CN(C(=O)c1ccccc1)[C@@H](C)CO | 1.067 ± 0.0074 |  |
| C[C@@H]1CN([C@@H](C)CO)C(=O)c2ccccc2-c2ccccc2CO[C@@H]1CN(C)Cc1cccnc1 | 1.049 ± 0.005 |  |
| OC[C@H]1[C@H](c2ccc(C#Cc3ccccc3F)cc2)[C@@H]2CN(CC3CCOCC3)CCCCN12 | 0.8726 ± 0.0019 |  |
| COc1ccc2c3c([C@H](CO)N(Cc4ccc5OCOc5c4)C[C@]33CN(C3)C(=O)c3ccc4OCOc4c3)n(C)c2c1 |  | 0.435 ± 0.088 |
| O=C(c1ccc2c(c1)OCO2)N1C[C@@H]2N[C@H](C1)[C@@H]2c1ccc(/C=C/c2ccccc2)cc1 | 0.731 ± 0.086 |  |
| COc1ccc(S(=O)(=O)N(C)C[C@H]2OCCCC[C@H](C)Oc3ccc(NC(=O)Cc4ccccc4)cc3C(=O)N([C@H](C)CO)C[C@H]2C)cc1 | 0.9061 ± 0.001 |  |
| C[C@H]1CN([C@@H](C)CO)C(=O)c2ccccc2-c2ccccc2CO[C@@H]1CN(C)C(=O)[C@@H]1CCCN1C | 0.946 ± 0.043 |  |
| CC(C)CC#Cc1ccc([C@H]2[C@H]3CN(C(=O)Nc4ccccc4)CCCCN3[C@H]2CO)cc1 | 0.99 ± 0.061 |  |
| CCCN(C)C[C@H]1OCc2ccccc2-c2ccccc2C(=O)N([C@@H](C)CO)C[C@H]1C | 0.89 ± 0.011 |  |
| COc1cccc(S(=O)(=O)N2CCCCN3[C@@H](CO)[C@H](c4ccc(C#CCC(C)C)cc4)[C@@H]3C2)c1 | 1.01 ± 0.053 |  |
| C[C@H]1CN([C@@H](C)CO)C(=O)c2cc(NS(=O)(=O)c3cn(C)cn3)ccc2O[C@@H]1CN(C)C(=O)Nc1cccc2ccccc12 | 0.954 ± 0.24 |  |
| CC(C)NC(=O)Nc1cccc2c1O[C@H](CN(C)C(=O)Nc1ccccc1)[C@H](C)CN([C@H](C)CO)C2=O | 1.03 ± 0.09 |  |
| COc1ccccc1CN1CC[C@@H]2[C@H]1c1cc(-c3cccc(C(=O)N(C)C)c3)ccc1N[C@@H]2CO | 1.09 ± 0.028 |  |
| C[C@@H]1CCCCO[C@@H](CN(C)CC2CCCCC2)[C@H](C)CN([C@@H](C)CO)C(=O)c2cc(NS(C)(=O)=O)ccc2O1 | 1.08 ± 0.061 |  |
| CCS(=O)(=O)Nc1ccc2c(c1)C(=O)N(C)C[C@H](OC)[C@H](C)CN(CC1CCCCC1)[C@H](C)CO2 | 0.995 ± 0.1 |  |
| CC(=O)N1CC2(C1)[C@@H](c1ccc(-c3ccc(F)cc3)cc1)[C@@H](CO)N2CC1CC1 | 1.08 ± 0.023 |  |
| COc1cccc(S(=O)(=O)N2CCCCN3[C@H](CO)[C@H](c4ccc(C#CCC(C)C)cc4)[C@H]3C2)c1 | 0.6428 ± 0.0032 |  |
| COc1ccc2c3c([C@@H](CO)N(C[C@]33CN(C3)C(=O)CC3CC3)C(=O)C3CCCC3)n(C)c2c1 | 0.932 ± 0.021 |  |
| COc1cccc(S(=O)(=O)N(C)C[C@@H]2Oc3ncc(C#Cc4ccc(OC)c(OC)c4)cc3C(=O)N([C@H](C)CO)C[C@@H]2C)c1 |  | 1.01 ± 0.04 |
| C[C@@H]1CN([C@@H](C)CO)C(=O)c2ccccc2-c2ccccc2CO[C@H]1CN(C)C(=O)c1cc(Cl)cc(Cl)c1 | 0.937 ± 0.19 |  |
| COc1cccc(S(=O)(=O)N2CCCCN3[C@H](C2)[C@H](c2ccc(C#CCC(C)C)cc2)[C@@H]3CO)c1 | 0.9833 ± 0.0041 |  |

| Compound | viability index [1] | viability index [2] |
| --- | --- | --- |
| CN(C)CC(=O)N1[C@H](C#N)[C@H](c2ccccc2-c2ccccc2F)[C@@H]1CO | 1.1 ± 0.066 |  |
| Cc1noc(C)c1S(=O)(=O)N(C)C[C@H]1OCCCC[C@H](C)Oc2ccc(NS(=O)(=O)c3cn(C)cn3)cc2C(=O)N([C@H](C)CO)C[C@@H]1C | 1.08 ± 0.019 |  |
| COc1ccccc1-c1ccc([C@@H]2[C@@H](C#N)N(C(=O)c3cccnc3)[C@@H]2CO)cc1 | 1.06 ± 0.063 |  |
| CCCC(=O)N1CC[C@@]2(CC1)CN(Cc1ccc(Cl)cc1)[C@@H](CO)c1[nH]c3cc(OC)ccc3c21 | 0.795 ± 0.039 |  |
| COC(=O)C[C@H]1CC[C@@H]2[C@@H](COc3ccc(NC(=O)Nc4c(C)noc4C)cc3C(=O)N2C)O1 | 0.983 ± 0.14 |  |
| CO[C@@H]1CN(C)C(=O)c2cc(NS(=O)(=O)CC(F)(F)F)ccc2OC[C@H](C)NC[C@@H]1C | 1.05 ± 0.059 |  |
| C[C@@H]1CN([C@@H](C)CO)C(=O)c2ccccc2-c2ccccc2CO[C@@H]1CN(C)C(=O)Nc1cccc(Cl)c1Cl | 0.946 ± 0.053 |  |
| COc1ccc2c3c([nH]c2c1)[C@@H](CO)N(C[C@]31CCN(C)CC1)S(=O)(=O)c1ccccc1 | 1.04 ± 0.032 |  |
| Cc1cccc(-c2ccc([C@@H]3[C@@H]4CN(Cc5cccc(F)c5)C[C@H]3N4)cc2)c1 | 0.816 ± 0.064 |  |
| C[C@@H]1CN([C@@H](C)CO)C(=O)c2ccccc2-c2ccccc2CO[C@@H]1CN(C)Cc1ccc(Oc2ccccc2)cc1 | 0.871 ± 0.0091 |  |
| COCC(=O)Nc1ccc2c(c1)C(=O)N(C)[C@H]1CC[C@@H](CC(=O)NC3Cc4ccccc4C3)O[C@@H]1CO2 | 1.16 ± 0.13 |  |
| COc1ccccc1-c1cccc(-c2nc(C(=O)N3CCN(C)CC3)cc3c2[C@H](CCO)N([S@@](=O)C(C)(C)C)C3)c1 | 1.03 ± 0.032 |  |
| CC(C)C#Cc1ccc([C@H]2[C@@H](CO)N3C(=O)CN(C(=O)c4ccc5c(c4)OCO5)C[C@@H]23)cc1 | 1.03 ± 0.021 |  |
| COc1ccc2c3c([C@H](CO)N(CC4CCOCC4)C[C@]33CN(Cc4nccs4)C3)n(C)c2c1 | 1.08 ± 0.019 |  |
| COC(=O)C[C@H]1CC[C@H]2[C@@H](COc3ccc(NS(=O)(=O)c4ccc(C)cc4)cc3C(=O)N2C)O1 | 1.114 ± 0.0014 |  |
| CC(C)NC(=O)Nc1cccc2c1O[C@@H](CN(C)C(=O)Nc1ccccc1)[C@H](C)CN([C@H](C)CO)C2=O | 1.05 ± 0.17 |  |
| O=C(C1CCC1)N1CC(=O)N2[C@H](C1)[C@H](c1ccc(Br)cc1)[C@@H]2CO | 1.02 ± 0.0049 |  |
| C[C@H]1CN([C@@H](C)CO)C(=O)c2cc(-c3cccc(C#N)c3)cnc2O[C@@H]1CN(C)C(=O)C1CCOCC1 | 1.04 ± 0.025 |  |
| COc1ccc2c3c([nH]c2c1)[C@@H](CO)N(Cc1ccccc1)C[C@]31CCN(Cc2cncnc2)CC1 | 0.849 ± 0.064 |  |
| N#C[C@@H]1[C@@H](c2ccccc2-c2ccccc2)[C@H](CO)N1C(=O)Cc1ccncc1 | 1.1 ± 0.2 |  |
| COc1cccc(-c2ccc3n(c2=O)C[C@@H]2[C@@H](CO)[C@H](C(=O)N(C)C)[C@H]3N2C(=O)c2ccccn2)c1 | 1.04 ± 0.017 |  |
